# Data published in the supplement of paper PMC5662767.
# Counter-ions that a name gives are not always drawn.
# Tested on: Drosophila S2 cl14 SmoIP sensor cells
# Experiment: normalized SmoIP GFP fluorescence (untreated unstimulated = 0%, untreated Hh-stimulated = 100%); higher = more Smo activation sensor fluorescence
# Conditions: compound concentration: 2 uM, 24 h
# [1] = stimulation: Hh conditioned medium (+Hh)
# [2] = stimulation: mock conditioned medium (-Hh)
# 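Note: flow cytometry read-out as median GFP intensity of gated cells, compounds added 30 min before Hh-conditioned or mock medium, mock-treated cells serving as unstimulated baseline.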
SMILES,normalized SmoIP GFP fluorescence [1] [%],normalized SmoIP GFP fluorescence [2] [%]
Cc1cccc(-c2[nH]c(C(C)(C)C)nc2-c2ccc3nccnc3c2)n1,102,-5.22
C=CC(=O)Nc1ccc2ncnc(Nc3cccc(Br)c3)c2c1,125,-0.662
CC[C@H](NC(=O)[C@H](C)NC)C(=O)N1C[C@@H](O)C[C@H]1Cc1c(-c2[nH]c3cc(F)ccc3c2C[C@@H]2C[C@H](O)CN2C(=O)[C@H](CC)NC(=O)[C@H](C)NC)[nH]c2cc(F)ccc12,78.2,-2.08
CCc1cc2c(cc1N1CCC(N3CCOCC3)CC1)C(C)(C)c1[nH]c3cc(C#N)ccc3c1C2=O,148,8.36
Oc1ccc([C@H]2COc3cc(O)ccc3C2)cc1 [equol],107,-3.9
O=C(Nc1ccccc1)Nc1ccc(-c2ccc(C(=O)[C@@H]3CCC[C@H]3C(=O)O)cc2)cc1,128,-11
O=C(Nc1cccc(C(F)(F)F)c1)Nc1cc(S(=O)(=O)NC2CC2)ccc1-c1ccsc1,111,-3.05
Nc1cccc2c1C(=O)N(C1CCC(=O)NC1=O)C2=O (centres undefined) [Pomalidomide(CC-4047)],103,10.4
CN(Cc1cnc2nc(N)nc(N)c2n1)c1ccc(C(=O)N[C@@H](CCC(=O)O)C(=O)O)cc1 [Abitrexate],200,13.3
CC(COc1ccccc1)N(CCCl)Cc1ccccc1 (centres undefined) [Phenoxybenzamine-hydrochloride],148,-12.4
O=C(O)CCc1ccc(NCc2cccc(Oc3ccccc3)c2)cc1,105,-2.19
Cc1ccc(-c2c(-c3nn(C)c4ncnc(N5CC[C@H](N6CCCCC6)C5)c34)cnn2C)cc1,114,-2.71
